# Nrf2 ARE act = qHTS of Nrf2 Activators; AID 624171, 2012; AREc32 ARE-luciferase reporter (MCF7-derived line), luminescence, 24 h; Potency, µM (highest dose often 46.1 µM), for inactives: at the highest dose activation, usual class: activators; 0.31% of 410,000 active; further: % of control where 0% means no effect; nearly all actives have a fitted effect of over 65% in size
#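 ARE-driven firefly luciferase activity in AREc32 cells measured after a 24 hr compound exposure at 37 deg C, using Steady-Glo reagent and a 30 min room-temperature hold.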
# TrxR1 inh = qHTS Assay for Inhibitors of Mammalian Selenoprotein Thioredoxin Reductase 1 (TrxR1): qHTS; Thioredoxin reductase 1, cytoplasmic (Rattus norvegicus), O89049; recombinant rTrxR1, NADPH fluorescence consumption, selenite substrate; Potency, µM (titrated, usually from 114 µM), inactives show at the highest dose activity change, negative = inhibition, usual class: inhibitors; 1% of 390,000 active; AID 588453, 2011; further: on the % scale 0 is the no-effect control and ±100 the full control effect; nearly all actives have a fitted effect of over 65% in size
# Target sequence (O89049 whole entry, looked up): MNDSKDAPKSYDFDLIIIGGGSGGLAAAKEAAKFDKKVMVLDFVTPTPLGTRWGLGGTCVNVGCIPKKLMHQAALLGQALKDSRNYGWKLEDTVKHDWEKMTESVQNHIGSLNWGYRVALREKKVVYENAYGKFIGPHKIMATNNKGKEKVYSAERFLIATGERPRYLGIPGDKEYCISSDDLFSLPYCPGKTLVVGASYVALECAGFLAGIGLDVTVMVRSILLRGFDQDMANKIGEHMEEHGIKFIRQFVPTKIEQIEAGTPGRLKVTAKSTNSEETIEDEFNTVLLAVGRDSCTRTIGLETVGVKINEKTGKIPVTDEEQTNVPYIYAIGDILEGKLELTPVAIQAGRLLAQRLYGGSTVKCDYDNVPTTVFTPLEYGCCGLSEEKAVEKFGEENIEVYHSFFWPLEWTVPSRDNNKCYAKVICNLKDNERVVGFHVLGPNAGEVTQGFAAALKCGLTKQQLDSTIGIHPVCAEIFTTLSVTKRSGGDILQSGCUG
#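 Rat TrxR1 (90 nM in the dispensed reagent) was pre-reduced with 400 uM NADPH for 5 min at room temperature, then incubated with compound for 15 min. After 400 uM selenite was added, NADPH fluorescence (Ex 340/Em 450 nm) was followed for 8 min.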
# TrxR1 substrate = qHTS Assay for Substrates of Mammalian Selenoprotein Thioredoxin Reductase 1 (TrxR1): qHTS; Thioredoxin reductase 1, cytoplasmic (Rattus norvegicus), O89049; 0.01% of 390,000 active; Potency, µM (titrated, usually from 114 µM), without a hit: at the top dose activity change, negative = substrate turnover; purified TrxR1 substrate turnover, NADPH consumption readout; further: on the % scale 0 is the no-effect control and ±100 the full control effect; nearly all actives have a fitted effect of over 50% in size
#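 Rat TrxR1, dispensed at 90 nM, was prereduced with 400 uM NADPH (final) for 5 min at ~22 deg C, then incubated with compound 15 min before 400 uM selenite. A first-read NADPH fluorescence drop versus no-compound background flagged substrates.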
# Nrf2 inh = Nrf2 qHTS screen for inhibitors | A549 ARE-Fluc reporter, luciferase luminescence, 18-24 h | 2.1% of 360,000 active | AID 504444, 2011 | Potency, µM (titrated, usually from 46 µM), for the others: top-dose activity change, negative = inhibition, most hits filed as inhibitors; further: on the % scale 0 is the no-effect control and ±100 the full control effect; nearly all actives have a fitted effect of over 60% in size
#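 Reporter: ARE-Fluc in A549. Exposure: 18-24 h, 37 °C, 5% CO2, 5% FBS OPTI-MEM. Readouts: fluorescent cytotoxicity (CellTiter-Fluor), then luminescent Nrf2 signal after BugLite.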
# GALK inhibitor = qHTS Assay for Inhibitors of Human Galactokinase (GALK); P51570; Purified GALK, Kinase-Glo residual ATP luminescence; Potency, µM (titrated, usually from 57.5 µM), for the others: at the top dose activity change, negative = inhibition, actives largely listed as inhibitors; 0.007% of 270,000 active; AID 1868, 2009; further: on the % scale 0 is the no-effect control and ±100 the full control effect
#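 The enzyme phosphorylates galactose (100 uM) using ATP (35 uM); inhibition is detected as higher residual ATP, quantified by bioluminescence after 1 h reaction at room temperature, pH 8.0.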
# A549 viability = Nrf2 qHTS screen for inhibitors: counterscreen for cytotoxicity; Potency, µM (top dose mostly 46 µM), inactives show top-dose activity change, negative = cytotoxicity, most hits filed as inhibitors; 0.16% of 390,000 active; A549 ARE-Fluc cells, CellTiter-Fluor viability, 18-24 h; further: on the % scale 0 is the no-effect control and ±100 the full control effect
#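 A549 ARE_Fluc cells in 5% FBS OPTI-MEM were exposed to compounds in concentration-response for 18-24 h at 37 deg C. Viability was read by CellTiter-Fluor fluorescence (Ex 405/Em 525) after 30 min, before the luciferase read.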
# Starred values were filed as active, the others as inactive; ? = inconclusive; nt = no result given; ! = a repeat was not active; [ ] = another dose, or the depositor's remark. In the library only some 3% were active in any assay of this set; here they are far more common. The call rests on the fitted dose curve; in most records, active means well fitted curve in the direction sought with a large enough effect; inconclusive means small, poorly fitted or top-dose-only effect, or another doubt; inactive means no such curve, though single readings can be large; an effect the other way counts as inactive or inconclusive. Potency means the concentration at half of the fitted maximal effect.
SMILES,Nrf2 ARE act,TrxR1 inh,TrxR1 substrate,Nrf2 inh,GALK inhibitor,A549 viability
COc1cccc(-c2c(C#N)c(N)nc3c2c(C)nn3-c2ccccc2)c1O,4%,13%,1%,26µM*,1%,?
CCOC(=O)c1cc(C)sc1/N=C/C1=C(O)CCCC1=O,2%,20µM*,3%,4%,0%,-7%
CCOC(=O)N1CCc2c(sc3c2c(=O)n(Cc2ccccc2)c(=O)n3CC(=O)Nc2cccc(CC)c2)C1,-1%,27%,3%,-8%,nt,3%
Cc1ccc2oc(C(=O)N(Cc3sccc3C)C3CCS(=O)(=O)C3)c(C)c2c1 (stereo not given),6%,20%,-4%,23µM*,nt,-15%
CCOC(=O)c1cc(C)sc1/N=C/C1C(=O)CCCC1=O,0%,-22%,-13%,-4%,0%,-5%
O=C(COC(=O)c1cccs1)Nc1ccccc1[N+](=O)[O-],11µM*,11%,-3%,4%,13%,6%
O=c1c2ccccc2oc2ccc(Oc3ccccc3)cc12,27%,15%[57.1 µM],-6%[57.1 µM],?,nt,16%
CCOc1ccc(CC(=O)Nc2c(C(=O)c3ccc(C)cc3)oc3ccccc23)cc1OCC,0%,-6%,-9%,?,nt,-8%
O=C(NCc1ccco1)c1ccc2c(c1)N(Cc1ccc(Cl)cc1)C(=O)c1ccccc1S2(=O)=O,4%,23%,2%,?,nt,-22%
Cc1cc(NC(=O)CCC(=O)N(Cc2cccs2)C(C(=O)NC2CCCC2)c2ccncc2)no1 (stereo not given),0%,-21%,-1%,10%,-1%,-9%
Cc1ccc(/C=C/C(=O)Nc2nn[nH]n2)o1,0%,50µM*,-19%,0%,0%,11%
COc1ccc([N+](=O)[O-])cc1NC(=S)NC(NC(=O)C(c1ccccc1)c1ccccc1)C(Cl)(Cl)Cl (stereo not given),0%,-14%,-8%,15µM*,0%,?
O=C(Nc1ccc2nc(-c3cccs3)c(-c3cccs3)nc2c1)N1CCCC1,nt,15%,95%,34%,nt,?
O=C(O)c1cccc(Nc2cc(Cl)c3nonc3c2[N+](=O)[O-])c1,-1%,1.4µM*,-17%,2%,0%,?
CCc1ccc2c(c1)c(=O)c(S(=O)(=O)c1ccccc1)cn2CC(=O)Nc1ccc(OC)cc1,0%,7%,-1%,6%,nt,-9%
O=C(Nc1ccc(OC(F)F)c(Cl)c1)c1cccc(OC(F)F)c1,3%,14%,0%,nt,-3%,?
Cc1ccc(CNC(=O)C2CCN(Cc3nc(-c4cccc(Br)c4)oc3C)CC2)cc1,-1%,-3%[57.1 µM],-6%[57.1 µM],nt,nt,0%
C=CC[C@H](CC(=O)N(CCO)Cc1ccccc1)C(=O)NC[C@H](OC(=O)[C@@H](CC=C)Cc1ccc(F)cc1)c1ccccc1,-5%,20%,-9%,18µM*,nt,?
O=C(c1noc2c1CCCCC2)N1CCN(c2ccc(Cl)cc2)CC1,-1%,24%,-3%,8.2µM*,nt,-1%
CCOc1ccccc1CNC(=O)C1CCN(c2nnc(C)c3c(C)n(-c4ccc(C)cc4)nc23)CC1,7%,19%,16%,23µM*!,-12%,?
O=C1CN(C(=O)c2ccc(Br)o2)C(c2ccc(F)cc2)c2cc(F)ccc2N1 (stereo not given),2%,?,10%,16µM*,-2%,-19%
COc1ccc(C(=O)NCCCNC(=O)c2cccnc2)cc1OC,0%,5%,2%,10µM*,-1%,1%
COc1ccc(/C(C)=N/Nc2nc(C)c(C(C)=O)s2)cc1,1%,18%,1%,6%,2%,8%
COC(=O)Nc1cc(C)nc2ccccc12,2%,9%,4%,-3%,-2%,-6%
NS(=O)(=O)c1ccc(NC(=S)NC(=O)/C=C/c2cccs2)cc1,2%,18%[57.1 µM],0%[57.1 µM],5%,6%,-5%
SMILES,Nrf2 ARE act,TrxR1 inh,TrxR1 substrate,Nrf2 inh,GALK inhibitor,A549 viability
Clc1ccc(-c2noc3ncnc(N4CCCCC4)c23)cc1,0%,9%,-2%,-21%,nt,-1%
CCc1ccc(NC(=O)CCn2c(=O)c3cccn3c3ccccc32)cc1,0%,6%,-9%,?,-2%,-5%
c1ccc(-c2c[n+]3c(n2-c2ccccc2)CCC3)cc1,0%,24%,-2%,?,-2%,-10%
COc1ccc(NC(=O)c2ccc([N+](=O)[O-])s2)c([N+](=O)[O-])c1,10µM*,14%,0%,3%,-1%,-19%
N#CCCN(C(=O)CCl)c1cccc(Cl)c1,?,8.9µM*,7%,?,-1%,-14%
Cc1csc2c(N3CCN(C(=O)NC(C)(C)C)CC3)ncnc12,-1%,30%[57.1 µM],17%[57.1 µM],18µM*,nt,-16%
Cc1oc(-c2cccc(Cl)c2)nc1CSCC(=O)NCc1ccccc1Cl,-1%,26%,10%,23µM*,nt,?
CCOC(=O)/C=C/C(=O)OCC(=O)Nc1cccc(Cl)c1Cl,28%,14µM*,1%,1%,0%,3%
Cc1cccnc1NCc1ccc(O)c2ncccc12,4%,?,-12%,?,4%,5%
CCc1nnc(NC(=O)c2nc(S(=O)(=O)Cc3ccc(C)cc3)ncc2Cl)s1,2%,45µM*,1%,21µM*!,-1%,?
Cc1cc(NC(=O)CSc2nc(C(C)C)nc3sc(C)c(C)c23)no1,-1%,2%[57.1 µM],1%[57.1 µM],15µM*,-4%,?
COc1ccc(/C=C(\C#N)C(=O)Nc2ccccn2)cc1,0%,4%[57.1 µM],4%[57.1 µM],-6%,-6%,3%
CCN1CCCc2cc(CN(CCN3CCOCC3)C(=O)Nc3ccc(C)c(C)c3)ccc21,3%,-17%,-9%,-30%,0%,?
COc1ccc([C@H]2C[C@H](O)[C@@H](n3cc(C4CC4)nn3)CN2C(=O)C2CCCCC2)cc1,0%,nt,nt,nt,nt,nt
N#Cc1c(-c2ccco2)cc(-c2ccccc2)[nH]c1=O,2.5µM*,-15%,37%,-54%,2%,1%

# Screens deposited in PubChem by National Center for Advancing Translational Sciences (NCATS).
